# CtBP-E1A inh: CtBP/E1A binding inhibition; AlphaScreen GST-E1A/His-CtBP binding, 1536-well; active compounds read low; activity change, % (concentration not given with the values); 340,000 compounds, 0.49% hits; AID 651724; in the data active = activity change below about -65%; inconclusive = mostly about -30% to -63%
#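 GST-E1A and His-tagged CtBP (125 nM each as 5X stock) were preincubated with pin-transferred compound for 2 h at 37 °C in the dark, then glutathione donor and nickel acceptor beads were added for 1 h before AlphaScreen reading.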
# TDP1 cell noCPT: qHTS for Inhibitors of human tyrosyl-DNA phosphodiesterase 1 (TDP1): qHTS in cells in absence of CPT. DT40 Tdp1-/- hTDP1 cells, no CPT, ATP luminescence, 48 h. Potency, µM (series often up to 46.2 µM), for inactives: top-dose activity change, negative = growth inhibition, actives largely listed as inhibitors. 420,000 compounds, 15% hits; also: potency is read from the fitted curve at half-maximal effect; nearly all actives have a fitted effect of over 55% in size
#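 Chicken DT40 Tdp1-/- cells complemented with human TDP1, screened without camptothecin (DMSO vehicle only), 400 cells/well. Compounds pin-transferred, cells incubated at 37 °C for at least 48 hr. Growth read as ATP-dependent luminescence (CellTiter-Glo, 30 min at RT).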
# DT40 TDP1 CPT: DT40-hTDP1 cell growth loss with CPT; Potency, µM (titrated, usually from 46.2 µM), without a hit: at the highest dose activity change, negative = growth inhibition, most hits filed as inhibitors; 420,000 compounds, 12% hits; chicken DT40 Tdp1-/-;hTDP1 cells + 20 nM CPT, ATP luminescence, 48 h; AID 686979; also: potency is read from the fitted curve at half-maximal effect; nearly all actives have a fitted effect of over 55% in size
#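 Cell growth measured by CellTiter-Glo luminescence after a minimum 48 h, 37 C compound exposure with 20 nM CPT in Tdp1-knockout DT40 cells stably expressing hTDP1, seeded 400/well; qHTS titration format.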
# TDP1 block: blocks human tyrosyl-DNA phosphodiesterase 1; Potency, µM (doses to about 130 µM), inactives show at the highest dose activity change, negative = inhibition, usual class: inhibitors; 350,000 compounds, 0.28% hits; recombinant TDP1, AlphaScreen DNA substrate cleavage; also: potency is read from the fitted curve at half-maximal effect; nearly all actives have a fitted effect of over 40% in size
# Target sequence (Q9NUW8 whole entry, looked up): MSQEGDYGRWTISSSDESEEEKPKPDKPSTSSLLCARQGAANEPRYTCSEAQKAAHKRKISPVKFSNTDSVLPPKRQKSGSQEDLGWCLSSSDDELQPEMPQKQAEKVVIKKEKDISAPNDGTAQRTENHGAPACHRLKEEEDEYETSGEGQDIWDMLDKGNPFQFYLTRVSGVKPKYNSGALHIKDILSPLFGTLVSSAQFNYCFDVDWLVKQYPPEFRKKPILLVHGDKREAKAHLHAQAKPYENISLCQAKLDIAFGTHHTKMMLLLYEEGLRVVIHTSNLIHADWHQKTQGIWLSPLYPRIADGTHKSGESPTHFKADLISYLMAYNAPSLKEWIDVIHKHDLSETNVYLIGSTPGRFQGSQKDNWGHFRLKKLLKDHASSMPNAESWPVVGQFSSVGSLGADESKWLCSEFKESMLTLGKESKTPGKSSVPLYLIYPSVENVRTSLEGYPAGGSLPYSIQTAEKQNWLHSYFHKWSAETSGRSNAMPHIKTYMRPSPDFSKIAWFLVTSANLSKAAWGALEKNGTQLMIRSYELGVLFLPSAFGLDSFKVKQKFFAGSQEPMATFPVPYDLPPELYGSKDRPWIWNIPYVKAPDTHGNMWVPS
#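 AlphaScreen read-out: signal falls as enzyme removes the 3' tyrosine-FITC from a 5'-biotinylated DNA oligo (15 nM, 5 min, RT). Enzyme was E. coli-made recombinant Tdp1 at 1 nM, exposed to compound for 15 min beforehand; beads 10 ug/ml, 10 min.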
# Six1-Eya2 inh: blocks human Six1 binding to Eya2; AlphaScreen GST-Six1/His-Eya2 binding, biochemical; active compounds read low; Q15475+O00167; 360,000 compounds, 0.56% hits; activity change, % (no concentration beside the values); in the data active = activity change below about -65%; inconclusive = mostly about -30% to -63%
#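 GST-Six1 + His-Eya2 (5X stock: 250/500 nM); Tris pH 8.0, 300 mM NaCl, 0.05% BSA, 0.02% Tween 20; GSH donor/Ni acceptor beads; 1 h 37 °C dark; AlphaScreen readout.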
# IL1B secr inh: inflammasome signaling inhibition, IL-1 beta readout; THP-1 LPS/ATP IL-1B secretion, AlphaLISA, 16 h; active compounds read low; activity change, % at 57.5 µM; 360,000 compounds, 4.7% hits; in the data active = activity change below about -50%; inconclusive = mostly about -30% to -49%
#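 THP-1 cells pretreated 1 hr with compounds (up to 57.5 uM final), then stimulated with LPS (250 ng/mL final) plus ATP (1.25 mM final); secreted IL-1B measured by AlphaLISA after 16 hr, decreased signal indicating inhibition.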
# * hit, by the source's call; ? = inconclusive; · = no result given; [ ] = dose if it differs, or a comment. Compounds with a hit are over-represented: about 18% of the library has one in this group of screens. Unless noted, calls follow the shape of the dose curve; as a rule, active = well fitted curve in the direction sought with a large enough effect; inconclusive = small, poorly fitted or top-dose-only effect, or another doubt; inactive = no such curve, though single readings can be large; an effect the other way counts as inactive or inconclusive. % is scaled to controls: 0 for no effect and ±100 for the full control effect.
SMILES,CtBP-E1A inh,TDP1 cell noCPT,DT40 TDP1 CPT,TDP1 block,Six1-Eya2 inh,IL1B secr inh
CCOC(=O)C1=C(CN2CCN(c3cccc(Cl)c3)CC2)NC(=O)NC1c1ccc(Cl)cc1 (configuration not stated),·,21µM*,?,2%,·,·
CC(=O)NS(=O)(=O)c1ccc(NC(=O)c2cccc(S(=O)(=O)N3CCc4ccccc43)c2)cc1,3,-6%,-6%,0%,-5,9
COc1cccc(Cn2cc(-c3cccc(C(F)(F)F)c3)nn2)c1,19,?,?,·,27,5
Cc1nnc2sc(-c3ccc(-c4ccc(Cl)c(C(F)(F)F)c4)o3)nn12,0,?,?,3%,-1,39
COc1cccc(C2CN(c3ccc(F)cc3F)N=C2c2cccs2)c1OC (configuration not stated),86,?,16µM*,?,69,14
C[C@H]1CN([C@@H](C)CO)S(=O)(=O)c2ccc(C#Cc3ccccn3)cc2O[C@@H]1CN(C)C(=O)C1CC1,-4,16µM*,?,·,2,-3
O=C(NNc1ccccc1[N+](=O)[O-])Nc1cccc(Cl)c1,·,15µM*,21µM*,·,-15,-9
COc1ccc(CNC(=O)c2sc(=O)n(Cc3ccc(-c4ccccc4)cc3)c2C)cc1OC,?,12µM*,12µM*,·,-11,-13
CN(C)c1ccc(-c2csc(C(O)c3ccc(F)c(F)c3)n2)cc1 (configuration not stated),?,15µM*,16µM*,·,-16,-15
COCC(C)n1c(SCC(=O)N2CC(=O)Nc3ccccc32)nc2ccccc2c1=O (configuration not stated),·,-21%,-13%,-2%[56.1 µM],-21,-20
CCOC(=O)N1CCN(c2nc3c(c(=O)[nH]c(=O)n3C)n2Cc2ccccc2Cl)CC1,·,·,·,3%,·,·
COc1ccc(C(=O)NNC(=O)C(=O)Nc2ccc(C)c(Cl)c2)cc1,·,?,23µM*,10%,-3,-11
Cc1ccc(S(=O)(=O)c2cn(C)c3cc(N4CCCCCC4)c(F)cc3c2=O)cc1,·,16µM*,?,-9%,·,·
CN1CCN(C(=O)c2ccc3c(c2)N(Cc2ccc(C(F)(F)F)cc2)C(=O)c2ccccc2S3)CC1,·,21µM*,?,2%,·,·
COc1ccccc1OCCC(=O)N1CCN(c2ccccc2OC)CC1,5,?,?,2%,6,4
COC(=O)CC1C(=O)NCCN1C(=O)CN1Cc2ccccc2OC(c2ccccc2)C1 (configuration not stated),·,-14%,-5%,·,·,·
Cc1ccc(S(=O)(=O)Nc2cc3c(C(=O)O)c(C)oc3c3ccccc23)c(C)c1,11,-6%,-11%,0%,9,2
CN(C)c1ccc(-c2nc(-c3ccccn3)no2)cc1[N+](=O)[O-],·,18µM*,-29%,0%,·,·
COc1ccccc1Cn1c(C)c(C(=O)NCc2cccc(C)c2)sc1=O,-12,-14%,?,·,0,?
Clc1ccc(CN2CCN(c3ncnc4sc5c(c34)CCCC5)CC2)cc1Cl,·,23µM*,21µM*,3%,·,·
Cc1cc(C)c(NC(=O)c2ccccc2CCc2ccccc2)c(C)c1,8,?,18µM*,0%,5,13
CC(=O)NCCNc1nc(NC(C)C)nc2cc(-c3ccccc3)sc12,-22,?,23µM*,·,-26,·
CCc1c(C)sc(NC(=S)N2CCN(CC)CC2)c1C(=O)OC,-3,?,?,3%,-3,-56*
COc1ccc(CCCc2nnc(SCC(=O)Nc3ccc(C)cc3)o2)cc1,·,-15%,-16%,·,·,·
COc1ccc(-c2cc3ccccc3n2CC(O)CN2CCCCC2)cc1 (configuration not stated),-23,-18%,-24%,·,-30,-27
SMILES,CtBP-E1A inh,TDP1 cell noCPT,DT40 TDP1 CPT,TDP1 block,Six1-Eya2 inh,IL1B secr inh
CCCCn1c(=N)n(CC(=O)c2ccco2)c2ccccc21,8,?,?,7%,3,?
CCN(CC)C(=S)SCC(=O)c1ccccc1,16,?,?,-10%,19,-9
COc1ccc(-c2cn3nc(N4CCCC(C(=O)Nc5cccc(OC)c5)C4)sc3n2)cc1 (configuration not stated),·,23µM*,21µM*,3%,·,·
OC(COc1ccc(OCC(O)CN2CCCCCC2)cc1)CN1CCCCCC1 (configuration not stated),3,?,-20%,1%,0,?
O=C(NC1CCCCC1)c1ccc(CSc2nc3cccnc3n2Cc2cccc(F)c2)cc1,·,5.2µM*,10µM*,9%,·,·
CCCCCC/C=C/c1ccc([C@H]2[C@H]3C=CC[C@@H](C)[C@@H]3C(=O)N2Cc2ccccc2)c(F)c1,1,16µM*,?,-2%,5,28
Cc1cc2c(cc1C)N[C@]1(C[C@H]3CCCC(=O)N4CC[C@@H](C1)[C@@H]34)C(=NCc1ccccc1)N2,·,11µM*,11µM*,·,·,·
COc1ccc(Cl)cc1-n1cc(-c2ccccc2)nc1SCC(=O)Nc1ccc(C)cc1,·,18µM*,?,9%,·,·
CNc1ccccc1C(C)(C)c1cc(-c2cc(C)cc(C)c2)no1,2,?,?,5%,3,-9
O=C(CSc1nnc(NC2CC2)s1)c1ccc[nH]1,6,0%,6%,0%,4,14
Cn1nc(-c2ccc3c(c2)OCCO3)c2ccccc2c1=O,2,21µM*,?,0%,-1,37
COc1cc(CCC(=O)OCC(=O)Nc2ccccc2C(C)C)cc(OC)c1OC,10,15%,-6%,3%,0,13
